Reference: PubChem BioAssay (NCATS)
Inconclusive results are not listed. Calls of active or inactive are those of the source. Calls come from the whole dose curve; as a rule, active = well fitted curve in the direction sought with a large enough effect; inconclusive = small, poorly fitted or top-dose-only effect, or another doubt; inactive = no such curve, though single readings can be large; an effect the other way counts as inactive or inconclusive.

Columns and labels:
[1] = qHTS for compounds that reverse cellular toxicity of Amyloid beta (A-beta) peptide in yeast: LOPAC Validation Assay (AID 720559)
Method in brief: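 Yeast expressing toxic A-beta grown with pinned compounds at 30 C for 48 hr. Growth measured as absorbance at 600 nm; data normalized to DMSO and to an equimolar FeCl3/clioquinol mixture as positive control.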

[2] = qHTS for Activators of Parkin Expression: LOPAC Validation Assay (FLuc Reporter) (AID 720573)
Method in brief: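 Neuronal cell line stably expressing FLuc/NLuc coincidence reporter under the Parkin promoter, 1,500 cells/well, dosed 24 h after seeding in 7-point series for 24 h at 37 C. FLuc luminescence read; normalized to DMSO and positive control (100%).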

[3] = molecular target: Hexokinase-4 (Homo sapiens) + Glucokinase regulatory protein (Homo sapiens) (UniProt P35557+Q14397); experiment: qHTS assay for inhibitors of recombinant human GCK-GKRP interaction: Diaphorase-coupled assay (AID 743205)
Method in brief: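 Compounds pre-incubated 20 min with substrate, then 10 nM GST-GCK with 10 nM FLAG-GKRP added. GCK activity coupled via G6PDH and diaphorase to resorufin (5 mM glucose, 0.4 mM ATP, 0.15 mM NADP+, pH 7.6), read kinetically over 30 minutes at Ex 525/Em 590 nm.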

[4] = qHTS for Activators of Parkin Expression: LOPAC Validation Assay (NLuc Reporter) (AID 720572)
Method in brief: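 Neuronal line stably carrying a FLuc/NLuc coincidence reporter under the Parkin promoter, seeded 24 h, then dosed in 7-point series for 24 h at 37 C. NLuc luminescence read after FLuc; normalized to DMSO and positive control (100%).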

Measured: Potency

Sequence of Hexokinase-4 (Homo sapiens) + Glucokinase regulatory protein (Homo sapiens) (P35557 whole entry, looked up): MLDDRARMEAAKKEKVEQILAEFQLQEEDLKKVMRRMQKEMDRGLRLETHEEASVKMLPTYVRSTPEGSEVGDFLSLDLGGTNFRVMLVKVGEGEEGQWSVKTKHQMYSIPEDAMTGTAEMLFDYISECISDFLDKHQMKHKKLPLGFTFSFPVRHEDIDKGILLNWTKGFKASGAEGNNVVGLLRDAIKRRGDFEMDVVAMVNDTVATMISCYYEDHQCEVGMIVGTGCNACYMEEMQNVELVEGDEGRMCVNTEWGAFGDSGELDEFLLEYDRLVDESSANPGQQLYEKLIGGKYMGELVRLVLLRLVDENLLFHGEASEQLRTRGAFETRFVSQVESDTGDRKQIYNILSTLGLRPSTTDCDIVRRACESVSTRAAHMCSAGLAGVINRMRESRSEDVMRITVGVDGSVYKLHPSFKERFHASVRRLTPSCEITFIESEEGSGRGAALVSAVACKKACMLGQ
Sequence of Hexokinase-4 (Homo sapiens) + Glucokinase regulatory protein (Homo sapiens) (Q14397 whole entry, looked up): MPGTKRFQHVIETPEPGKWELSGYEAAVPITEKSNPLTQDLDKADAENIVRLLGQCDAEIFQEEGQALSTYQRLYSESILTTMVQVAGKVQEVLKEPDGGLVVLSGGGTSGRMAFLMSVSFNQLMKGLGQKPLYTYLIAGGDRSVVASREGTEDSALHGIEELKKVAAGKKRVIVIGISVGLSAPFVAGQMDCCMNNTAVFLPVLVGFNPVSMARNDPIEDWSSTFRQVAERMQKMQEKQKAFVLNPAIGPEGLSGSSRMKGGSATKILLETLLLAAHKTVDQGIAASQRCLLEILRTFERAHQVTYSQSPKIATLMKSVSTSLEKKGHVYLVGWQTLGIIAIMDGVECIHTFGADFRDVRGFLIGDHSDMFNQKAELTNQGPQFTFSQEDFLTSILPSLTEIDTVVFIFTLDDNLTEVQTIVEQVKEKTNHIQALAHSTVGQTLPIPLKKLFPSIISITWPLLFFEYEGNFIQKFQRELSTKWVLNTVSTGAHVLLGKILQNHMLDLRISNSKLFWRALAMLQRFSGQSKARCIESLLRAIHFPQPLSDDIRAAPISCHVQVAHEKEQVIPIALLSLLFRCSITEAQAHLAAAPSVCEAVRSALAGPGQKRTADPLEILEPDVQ

CCCn1c(=O)c(C)cn2nc(N)nc12
inactive: [1] | [2] | [3]

Brc1c(Br)c(Br)c2[nH]cnc2c1Br
inactive: [1] | [2] | [3]

COC(=O)[C@H](NC(=O)c1cc(-c2ccccc2)nc2ccccc12)c1ccccc1
inactive: [1] | [2] | [3]

NC(N)=[N+]1CCc2ccccc2C1
inactive: [1] | [4] | [2] | [3]

C=CCN1CCc2c(cc(O)c(O)c2Cl)C(c2ccccc2)C1 (centres undefined)
inactive: [1] | [4] | [2] | [3]

CC(=O)SC1CC2=CC(=O)CC[C@]2(C)C2CC[C@@]3(C)C(CC[C@@]34CCC(=O)O4)C12 (some centres undefined)
inactive: [1] | [3]

CN(C)CCC(c1ccc(Br)cc1)c1ccccn1 (centres undefined)
inactive: [3]

Nc1nc2[nH]c(=O)cnc2c(=O)[nH]1
inactive: [1] | [2] | [3]

CC(N)=O
inactive: [1] | [2] | [3]

Cn1ccnc1
inactive: [1] | [2] | [3]

N#C/C(=C\c1ccc(O)c(O)c1)C(=O)NCCc1ccccc1
inactive: [1] | [2] | [3]

N=C(N)c1ccccc1
inactive: [1] | [2] | [3]

N[C@@H](CCC(=O)N[C@H](CSN=O)C(=O)NCC(=O)O)C(=O)O
inactive: [1] | [4] | [2] | [3]

Nc1nc2c(cnn2CCc2ccccc2)c2nc(-c3ccco3)nn12
inactive: [1] | [4] | [3]

CCCCCCCCCC[Si](C)(C)CCC(=O)NC(Cc1ccc(C)cc1)c1ccccc1 (centres undefined)
inactive: [1] | [4] | [2] | [3]

O=C(O)CCC/C=C\C[C@@H]1[C@@H](/C=C/[C@H](O)C2Cc3ccccc3C2)[C@@H](F)C[C@@H]1O
inactive: [1] | [2] | [3]
